Compound activity as filed in PubChem.
HP1b chromo inh: blocks HP1-beta chromodomain binding to methylated histone tails | hit rate 0.56% among 390,000 | Potency, µM (doses to about 114 µM), hits mostly inhibitors | AlphaScreen HP1-beta / biotin-H3K9me3 peptide binding | P83916; further: nearly all actives have a fitted effect of over 70% in size
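AlphaScreen: HP1-beta (50 nM) preformed 30 min with biotin-H3(1-18)K9me3 peptide (50 nM) in PBS pH 7.4, 0.01% Tween-20. Compound added for 30 min at RT, then streptavidin donor/nickel chelate acceptor beads (10 ug/mL) for 30 min.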
Sfp PPTase inh: Sfp phosphopantetheinyl transferase inhibition. Biochemical Sfp PPTase activity, qHTS. Potency, µM, usual class: inhibitors. Q9F4F7. hit rate 3.5% among 310,000. AID 1490;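 further: the enzyme is Sfp with the accession as filed and its product quenches rhodamine fluorescence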
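Fluorescence-quenching assay: 15 nM Sfp-PPTase preincubated 15 min at room temperature with compound, then 5 uM rhodamine-CoA and 12.5 uM BHQ-2-labelled YbbR peptide added. Fluorescence (ex 525/em 598 nm) read at start and after 30 min; difference gives rate.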
L3MBTL1 inh: L3MBTL1 (human) inhibition; Q9Y468; AlphaScreen L3MBTL1–H3K9me1 peptide binding; Potency, µM (highest dose often 57.1 µM), actives largely listed as inhibitors; hit rate 0.66% among 230,000; AID 485360; further: nearly all actives have a fitted effect of over 60% in size
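First, the protein-peptide complex forms for 30 min at room temperature (L3MBTL1 50 nM, biotinylated H3K9me1 peptide 75 nM). Next, compounds are pin-transferred and incubated 30 min. Finally, AlphaScreen beads are added and read after 30 min.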
JMJD2A Tudor: JMJD2A Tudor domain (human) inhibition. O75164. AlphaScreen JMJD2A-Tudor / H3K4me3 peptide binding. Potency, µM (series often up to 114 µM), most hits filed as inhibitors. hit rate 4.4% among 390,000. AID 504339; further: nearly all actives have a fitted effect of over 50% in size
BAZ2B inh: BAZ2B (human) inhibition. Q9UIF8. AlphaScreen BAZ2B-H3K14Ac peptide displacement. Potency, µM (series often up to 114 µM), most hits filed as inhibitors. hit rate 4.4% among 360,000; further: nearly all actives have a fitted effect of over 60% in size
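Inhibition is scored as reduced AlphaScreen emission. The BAZ2B/b-H3(5-23)K14Ac complex (50 nM each) in PBS pH 7.4, 0.01% Tween-20 meets compound (up to 110 uM) for 30 min at RT before bead addition.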
G9a inh: inhibitors of human histone lysine methyltransferase G9a. Q96KQ7. G9a H3K9 monomethylation, AlphaScreen, 2 h. Potency, µM (series often up to 102 µM), actives largely listed as inhibitors. hit rate 8.8% among 350,000. AID 504332; further: nearly all actives have a fitted effect of over 75% in size
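Enzyme 20 nM + cpd, 15 min RT; add b-H3K9 pep 500 nM / SAM 20 uM; 2 h RT; anti-H3K9me1 Ab 0.5 ug/mL + SA donor / anti-rabbit acceptor beads 20 ug/mL each, 10 min; AlphaScreen read.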
A number is an active result; i = inactive; ? = inconclusive; nt = no result given; ! = not confirmed by another sample; [ ] = remark or other dose. In the library only some 12% were active in any assay of this set; here they are far more common. The call rests on the fitted dose curve; in most records, active means well fitted curve in the direction sought with a large enough effect; inconclusive means small, poorly fitted or top-dose-only effect, or another doubt; inactive means no such curve, though single readings can be large; an effect the other way counts as inactive or inconclusive.

SMILES	HP1b chromo inh	Sfp PPTase inh	L3MBTL1 inh	JMJD2A Tudor	BAZ2B inh	G9a inh
NS(=O)(=O)c1ccc(NNC(=O)c2ccc(F)cc2F)cc1	i	i	nt	i	i	11.2µM
CCCCN1CC2([N+](=O)[O-])C=CC(=O)C([N+](=O)[O-])(C1)C2CC(=O)c1ccccc1 (configuration not stated)	i	i	i	i	i	45µM
Cc1ccc(-n2c(C)n[nH]c2=S)cc1	i	i	i	10µM	i	22µM
Cc1c(CNCc2ccc(Cl)cc2)c(C(=O)O)c(C)n1Cc1ccc(F)cc1	i	nt	nt	i	i	i
O=C1CCCC2=C1C1(CCSCC1)N=C(Nc1nc3ccccc3o1)N2	nt	nt	nt	i	nt	nt
O=C(Nc1ccc(S(=O)(=O)Nc2nccs2)cc1)c1ccc(=O)[nH]c1	i	i	i	?	50µM	nt
CCOC(=O)c1c(S(=O)(=O)N2CCCC(C(=O)Nc3ccc(C)cc3C)C2)c(C)n(CC)c1C (configuration not stated)	i	nt	nt	i	i	i
CCN1CCN(C(=O)NC2CCCCC2)CC1	?	i	i	28µM	?	nt
Cc1ccc(S(=O)(=O)NC2=C(N3CCN(c4ccccc4F)CC3)C(=O)c3ccccc3C2=O)cc1	14µM!	i	i	8.9µM	10µM	i[0.501 µM]
CCCN=C(C)C1=C(O)c2ccccc2C1=O	i	i	i	i	i	?
COc1cccc(C2CC(=O)Nc3cc(OC)c(OC)c(OC)c32)c1OC(C)C (configuration not stated)	i	nt	nt	i	i	i
Cc1ccnc(SCC(=O)c2cccs2)n1	i	i	nt	i	i	35µM
N#C/C(=C\c1ccccc1)C(=O)Nc1ccccn1	i	i	nt	i	i	i
Nc1c2c(nc3ccc(Br)cc13)N(Cc1ccccc1)CC2	i	?	i	?	i	?
Cc1ccc(OCC(=O)Nc2nnc(S(=O)(=O)N3CCCCCC3)s2)cc1C	i	i	i	i	i	nt
CC(C)CCNC(=O)C1CCN(c2nc3ccc(Cl)cc3[nH]2)CC1	i	nt	nt	i	i	?
Cc1cc(C)nc(N/N=C2/CCSc3ccc(F)cc32)n1	i	i	nt	i	i	35.5µM
CC(=O)c1cccc(NS(=O)(=O)c2cc3c(cc2C)n(C)c(=O)c(=O)n3C)c1	i	nt	nt	i	i	i
Nc1c(C(=O)Nc2ccc(F)cc2)sc2nc(-c3ccco3)ccc12	i	7.9µM	i	i	i	40µM
CCc1cc(C(=O)OC)c(NC(=O)CC2Nc3cc(C)c(C)cc3NC2=O)s1 (configuration not stated)	i	i	i	i	i	?
COC(=O)CC1C2(C)CC34OC5(C)O[C@@]6(C7/C(=C(/OC)C(C)C)C(=O)OC(c8ccoc8)[C@@]7(C)C(OC(=O)C(C)C)C(OC)[C@]6(O5)[C@@]13C)C(OC)[C@]4(OC)C2OC(C)=O (some centres not stated)	nt	i	nt	nt	nt	i[2.33 µM]
COC(=O)CSc1ncc2c(n1)-c1ccccc1N(Cc1ccccc1C)S2(=O)=O	i	nt	nt	i	i	i
CCN(CC)S(=O)(=O)c1ccc2c(c1)c(=O)c(C(=O)NCc1ccccc1)cn2C	i	nt	nt	i	nt	i
O=C1C=CC(=O)C(CNc2ccc(C(=O)OCc3ccccc3)cc2)=C1	39.8µM	nt	nt	39.8µM	nt	nt
Cc1c(C=O)c2ccccn2c1C(=O)c1cccs1	i	?	i	i	i	50µM
COc1ccc(-c2cc(C(=O)N/N=C/c3ccc4c(c3)OCO4)c3ccccc3n2)c(OC)c1	i	i	i	i	i	i[2.33 µM]
O=C(O)CSc1sc(=S)sc1SCC(=O)O	i	79.4µM	i	?	i	44.7µM
CSc1nc2c(c(=O)n1C)SC(C)C2 (configuration not stated)	i	50µM	i	i	i	i
O=[N+]([O-])c1ccc(NC(=S)NCCc2ccccc2)cc1	?	i	i	?	?	44.7µM
CN1C(=O)C(=O)/C(=C(/O)c2ccc(Br)cc2)C1c1cccc([N+](=O)[O-])c1 (configuration not stated)	i	i	i	i	i	50µM
